# Values quoted from earlier work, collected in PubChem BioAssay AID977611.
# In all, about 3,900 compounds went through this assay and about 3,900 (100%) were called active. The limit is not given here; nearly all actives have Kd up to about 4200 µM. So high a share suggests a set chosen from earlier hits. The list shows a part of the results. Where a SMILES comes first, the peptide text is derived from it. Non-standard residues stand in square brackets, D forms with d. Square brackets hold non-standard residues; d marks the D form. Residues, ends and D or L forms follow the SMILES beside them. Peptide text beside a SMILES is read from it. [ ]: non-standard residue; d: D form. *: point of attachment. Lys(Me3) = C[N+](C)(C)CCCC[C@H](N)C(=O)O; Orn(CH(NH2)2) = NC(N)NCCC[C@H](N)C(=O)O; For = O=C*
# Experiment: PubChem AID 977611
# Settings: PDB protein-ligand complexes, literature Kd
compound,measurement,setting,value
O=C(c1ccccc1)N(O)CC[C@@H](c1ccc(Cl)c(Cl)c1)[P+](O)(O)O,Kd,"protein: 1-DEOXY-D-XYLULOSE 5-PHOSPHATE REDUCTOISOMERASE, PDB entry 3zhx",0.21 µM (active)
O=C(c1ccccc1Cn1cncn1)N(O)CC[C@@H](c1ccc(Cl)c(Cl)c1)[P+](O)(O)O,Kd,"protein: 1-DEOXY-D-XYLULOSE 5-PHOSPHATE REDUCTOISOMERASE, PDB entry 3zi0",0.04 µM (active)
O=C(c1ccccc1Nc1cccc(C(F)(F)F)c1)N(O)CC[C@@H](c1ccc(Cl)c(Cl)c1)[P+](O)(O)O,Kd,"protein: 1-DEOXY-D-XYLULOSE 5-PHOSPHATE REDUCTOISOMERASE, PDB entry 3zhz",0.09 µM (active)
CC(C)C[C@H](NC(=O)[C@H](CC(=O)O)NC(=O)CNC(=O)[C@H](CCCN=C(N)N)NC(=O)CNC(=O)[C@H](Cc1cnc[nH]1)NC=O)C(=O)NCC(=O)N[C@@H](CCCN=C(N)N)C(=O)N[C@@H](CC(C)C)C(=O)N[C@@H](CCCCN)C(=O)N[C@@H](CCCCN)C(N)=O (For-HGRGDLGRLKK-NH2),Kd,"protein: Integrin alpha V beta 6, PDB entry 4um9",0.0085 µM (active)
CC(C)C[C@H](NC(=O)[C@H](Cc1cnc[nH]1)NC(=O)[C@H](CO)NC(=O)[C@H](CO)NC(=O)[C@H](Cc1cnc[nH]1)NC(=O)[C@H](C)NC(=O)[C@@H](N)CCCN=C(N)N)C(=O)N[C@@H](CCCCN(C)C)C(=O)N[C@@H](CO)C(=O)N[C@@H](CCCCN)C(=O)N[C@@H](CCCCN)C(=O)NCC(=O)N[C@@H](CCC(N)=O)C(=O)N[C@@H](CO)C(=O)N[C@H](C(=O)O)[C@@H](C)O,Kd,"protein: Tumor suppressor p53-binding protein 1, 53BP1 tandem Tudor domains, PDB entry 2mwo",20 µM (active)
CSCC[C@H](NC(=O)[C@H](CC(C)C)NC(=O)[C@H](CCCCN(C)C)NC(=O)[C@H](CCCCN)NC(=O)[C@H](Cc1cnc[nH]1)NC(=O)[C@H](CCCN=C(N)N)NC(=O)[C@H](CO)NC(=O)[C@@H](NC(=O)[C@@H](N)CO)[C@@H](C)O)C(=O)N[C@@H](Cc1ccccc1)C(=O)N[C@@H](CCCCN)C(=O)N[C@H](C(=O)O)[C@@H](C)O,Kd,"protein: Tumor suppressor p53-binding protein 1, 53BP1 tandem Tudor domains, PDB entry 2mwp",0.9 µM (active)
CC(C)C[C@H](NC(=O)[C@@H](NC(=O)[C@H](CCCC[N+](C)(C)C)NC(=O)[C@H](CCCNC(N)N)NC(=O)[C@@H](N)Cc1cnc[nH]1)C(C)C)C(=O)N[C@@H](CCCNC(N)N)C(=O)O (H-H[Orn(CH(NH2)2)][Lys(Me3)]VL[Orn(CH(NH2)2)]-OH),Kd,"protein: Polycomb protein EED, PDB entry 3jpx",235 µM (active)
CC(C)C[C@H](NC(=O)[C@@H](NC(=O)[C@@H](CCCC[N+](C)(C)C)NC(=O)[C@H](CCCNC(N)N)NC(=O)[C@H](Cc1cnc[nH]1)NC(=O)[C@@H](N)CCCNC(N)N)C(C)C)C(=O)N[C@@H](CCCNC(N)N)C(=O)O,Kd,"protein: JMJD2A-tudor, PDB entry 2qqs",0.4 µM (active)
CC(C)C[C@H](NC(=O)[C@@H](NC(=O)[C@H](CCCC[N+](C)(C)C)NC(=O)[C@H](CCCNC(N)N)NC(=O)[C@H](Cc1cnc[nH]1)NC(=O)[C@@H](N)CCCNC(N)N)C(C)C)C(=O)N[C@H](C=O)CCCNC(N)N (H-[Orn(CH(NH2)2)]H[Orn(CH(NH2)2)][Lys(Me3)]VL[Orn(CH(NH2)2)]-aldehyde),Kd,"protein: Polycomb protein EED residues 77-441, PDB entry 3ij1",20 µM (active)
CN(C)c1ccc(C(c2ccc(O)cc2)c2ccc(N(C)C)cc2)cc1,Kd,"protein: Immunoglobulin lambda variable domain L5(L89S), PDB entry 4k3h",0.14 µM (active)
CN(C)c1ccc(C(c2ccc(N(C)C)cc2)c2ccc(N(C)C)cc2)cc1,Kd,"protein: Putative regulatory protein, PDB entry 3vw1",21.2 µM (active)
Nc1ccc2[nH]c(=O)c3ccccc3c2c1,Kd,"protein: Putative ADP-ribosyltransferase Certhrax, PDB entry 4fk7",5.8 µM (active)
Nc1ncnc2c1ncn2[C@@H]1O[C@H](CO[P+](O)(O)O)[C@@H](O)[C@H]1O[C@H]1O[C@H](CO[P+](O)(O)O)[C@@H](O)[C@H]1O,Kd,"protein: E3 ubiquitin-protein ligase RNF146 RNF146(RING-WWE), PDB entry 4qpl",0.039 µM (active)
Nc1ncnc2c1ncn2[C@@H]1O[C@H](CO)[C@@H](O[P+](O)(O)OC[C@H]2O[C@@H](n3ccc(=O)[nH]c3=O)[C@H](O)[C@@H]2O)[C@H]1O,Kd,"protein: Poly(A) RNA polymerase protein cid1, PDB entry 4nku",21.3 µM (active)
Nc1ncnc2c1ncn2[C@@H]1O[C@H](CO[P+](O)(O)O[P+](O)(O)N[P+](O)(O)O)[C@@H](O)[C@H]1O,Kd,"protein: INOSITOL-PENTAKISPHOSPHATE 2-KINASE, PDB entry 4axd",37 µM (active)
same,Kd,"protein: N-acetylhexosamine 1-phosphate kinase NahK, PDB entry 4ock",8.3 µM (active)
same,Kd,"protein: N-acetylhexosamine 1-phosphate kinase NahK, PDB entry 4ocv",8.3 µM (active)
same,Kd,"protein: Osmolarity sensor protein EnvZ, Histidine kinase, PDB entry 4kp4",6.8 µM (active)
Nc1ncnc2c1ncn2[C@@H]1O[C@H](CO[P+](O)(O)OS(O)(O)O)[C@@H](O)[C@H]1O,Kd,"protein: Adenylyl-sulfate kinase 1, chloroplastic, PDB entry 4fxp",80.4 µM (active)
Nc1ncnc2c1ncn2[C@@H]1O[C@H](CO[P+](O)(O)O[P+](O)(O)OC[C@H]2O[C@H](O)[C@H](O)[C@@H]2O)[C@@H](O)[C@H]1O,Kd,"protein: Poly [ADP-ribose] polymerase 14 MACRO DOMAIN 1, PDB entry 3q6z",192 µM (active)
same,Kd,"protein: Poly [ADP-ribose] polymerase 14 MACRO DOMAIN 1 and 2, PDB entry 3vfq",6.4 µM (active)
same,Kd,"protein: Poly [ADP-ribose] polymerase 14 MACRO DOMAIN 2, PDB entry 3q71",6 µM (active)
same,Kd,"protein: Poly [ADP-ribose] polymerase 14 MACRO DOMAIN 3, PDB entry 4abk",1.9 µM (active)
NC(=O)C1=CN([C@H]2O[C@H](CO[P+](O)(O)O[P+](O)(O)OC[C@H]3O[C@@H](n4cnc5c(N)ncnc54)[C@H](O)[C@@H]3O)[C@@H](O)[C@H]2O)C=CC1,Kd,"protein: Redox-sensing transcriptional repressor rex, PDB entry 3wgg",39.9 µM (active)
Nc1ncnc2c1ncn2[C@@H]1O[C@H](CO[P+](O)(O)O[P+](O)(O)O[P+](O)(O)O[P+](O)(O)O[P+](O)(O)OC[C@H]2O[C@@H](n3cnc4c(N)ncnc43)[C@H](O)[C@@H]2O)[C@@H](O)[C@H]1O,Kd,"protein: Adenylate kinase, PDB entry 4w5j",0.057 µM (active)
Nc1ncnc2c1ncn2[C@@H]1O[C@H](CO[P+](O)(O)O[P+](O)(O)O[P+](O)(O)O)[C@@H](O)[C@H]1O,Kd,"protein: ADENYLATE CYCLASE TYPE 10, PDB entry 4usw",2030 µM (active)
same,Kd,"protein: Chaperone protein DnaK (N432M,Q433G,S434G mutation), PDB entry 4jn4",1.38 µM (active)
same,Kd,"protein: Hsp70 CHAPERONE DnaK (N432M,Q433G,S434G mutation), PDB entry 4jne",1.38 µM (active)
same,Kd,"protein: Nitrogen regulatory protein P-II hmGlnK2, PDB entry 4ozn",4 µM (active)
same,Kd,"protein: Protein hfq, PDB entry 3qo3",0.125 µM (active)
same,Kd,"protein: Walker B/D-loop D645N, D651A double mutant rat TAP1-NBD, PDB entry 4k8o",170 µM (active)
CC(=O)N1CCC[C@H]1C(=O)N[C@@H](Cc1c[nH]c2ccccc12)C(=O)N[C@@H](C)C(=O)N[C@H](C(=O)N[C@@H](CS)C(=O)N[C@@H](CC(=O)O)C(=O)N[C@@H](CO)C(N)=O)[C@@H](C)O,Kd,"protein: Thiol:disulfide interchange protein DsbAC30S, PDB entry 4od7",8.3 µM (active)
C[C@H](NC(=O)[C@H](Cc1c[nH]c2ccccc12)NC(=O)[C@H](CC(N)=O)NC(=O)[C@@H](N)CC(N)=O)C(=O)N[C@@H](CC(=O)O)C(=O)N[C@@H](Cc1ccccc1)C(=O)N[C@@H](CO)C(=O)N[C@@H](CO)C(=O)N[C@H](C(=O)N[C@@H](Cc1c[nH]c2ccccc12)C(=O)N1CCC[C@H]1C(=O)O)[C@@H](C)O (H-NNWADFSSTWP-OH),Kd,"protein: Adaptor protein complex AP-2, subunit beta-1, PDB entry 3hs9",0.49 µM (active)
H-PDVSSSTA-OH,Kd,"protein: Speckle-type POZ protein, SPOPMATH, PDB entry 3ivq",76.1 µM (active)
H-PHGGSWGQP-OH,Kd,"protein: POM2 Fab, PDB entry 4j8r",0.02 µM (active)
NCCCC[C@H](NC(=O)[C@H](CO)NC(=O)[C@@H]1CCCN1)C(=O)N[C@@H](CCCCN)C(=O)N[C@@H](CCCNC(N)N)C(=O)N[C@@H](CCCCN)C(=O)N[C@@H](CCCNC(N)N)C(=O)N[C@@H](CO)C(=O)N[C@@H](CCCNC(N)N)C(=O)N[C@@H](Cc1c[nH]c2ccccc12)C(=O)N[C@@H](CC(N)=O)C(=O)N[C@@H](CCC(N)=O)C(=O)N[C@@H](CC(=O)O)C(=O)O (H-PSKK[Orn(CH(NH2)2)]K[Orn(CH(NH2)2)]S[Orn(CH(NH2)2)]WNQD-OH),Kd,"protein: the C-terminal RRM (RRM3) of human U2AF65, PDB entry 1opi",0.05 µM (active)
H-PDWDFN-NH2,Kd,"protein: AP-1 COMPLEX SUBUNIT GAMMA-LIKE 2, PDB entry 3zhf",120 µM (active)
C[C@H](NC(=O)[C@H](Cc1c[nH]c2ccccc12)NC(=O)[C@H](CC(N)=O)NC(=O)[C@H](CC(N)=O)NC(=O)[C@@H]1CCCN1)C(=O)N[C@@H](CC(=O)O)C(=O)N[C@@H](Cc1ccccc1)C(=O)N[C@@H](CO)C(=O)N[C@@H](CO)C(=O)N[C@H](C(=O)N[C@@H](Cc1c[nH]c2ccccc12)C(=O)N1CCC[C@H]1C(=O)O)[C@@H](C)O (H-PNNWADFSSTWP-OH),Kd,"protein: Adaptor protein complex AP-2, alpha 2 subunit, PDB entry 3hs8",5 µM (active)
